PfHsp40 yeast = compounds rescuing yeast from Plasmodium falciparum HSP40 toxicity; 340,000 tested, 0.68% active; growth rescue, % at 12.5 µM; AID 504582; S. cerevisiae expressing PfHsp40, growth rescue, ATP luminescence; in the data active = growth rescue above about 28%, passing the limit was not always enough;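 also: yeast W303a lacking pdr1 and pdr3 grown in galactose medium; growth measured after three days at 30 °C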
RecA splice inh = blocks M. tuberculosis RecA intein splicing; P9WHJ3; cell-free RecA intein splicing, fluorescence; inhibition, % (test concentration not listed); 290,000 tested, 0.75% active; AID 2221; in the data active = inhibition above about 30%;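 also: 0% = vehicle wells and 100% = reference inhibitor control wells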
Target sequence (P9WHJ3 whole entry, looked up, canonical isoform): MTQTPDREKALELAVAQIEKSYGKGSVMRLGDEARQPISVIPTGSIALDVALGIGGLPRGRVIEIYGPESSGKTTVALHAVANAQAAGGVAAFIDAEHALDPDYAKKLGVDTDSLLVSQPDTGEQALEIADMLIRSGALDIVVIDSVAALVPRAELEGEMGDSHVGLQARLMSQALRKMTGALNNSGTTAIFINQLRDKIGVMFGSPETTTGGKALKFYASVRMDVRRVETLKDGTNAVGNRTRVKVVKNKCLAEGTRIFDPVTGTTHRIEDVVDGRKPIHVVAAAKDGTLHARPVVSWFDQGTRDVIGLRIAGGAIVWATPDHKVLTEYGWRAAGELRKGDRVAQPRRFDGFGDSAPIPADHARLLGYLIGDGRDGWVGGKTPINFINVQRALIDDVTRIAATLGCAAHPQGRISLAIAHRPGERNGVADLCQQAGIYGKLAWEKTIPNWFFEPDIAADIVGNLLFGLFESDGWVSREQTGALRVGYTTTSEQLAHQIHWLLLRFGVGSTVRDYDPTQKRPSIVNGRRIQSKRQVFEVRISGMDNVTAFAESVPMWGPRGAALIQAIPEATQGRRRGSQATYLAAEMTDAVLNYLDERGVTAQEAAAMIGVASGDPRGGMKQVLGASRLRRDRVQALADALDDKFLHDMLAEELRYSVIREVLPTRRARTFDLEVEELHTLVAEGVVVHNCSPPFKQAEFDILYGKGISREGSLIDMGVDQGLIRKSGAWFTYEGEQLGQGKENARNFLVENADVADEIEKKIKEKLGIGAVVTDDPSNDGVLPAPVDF
PrP UTR inh = suppresses PrP 5' UTR mRNA reporter expression; cell-based PrP 5' UTR mRNA reporter, plate reader; inhibition, % (test concentration not listed); 340,000 tested, 0.35% active; in the data active = inhibition above about 52%; also: 0 = median of the neutral control wells
PrPC TRFRET = inhibitors of human cell surface prion protein PrPC | P04156 | TR-FRET read-out | inhibition, % at 13.8 µM | 370,000 tested, 0.43% active; in the data active = inhibition above about 24%; also: 0% = median of the test wells and 100% = reference compound wells
BJeLR lethal = kills HRASV12-expressing BJeLR cells; BJeLR (HRASV12) viability, CellTiter-Glo ATP luminescence, 48 h; inhibition, % (concentration not given with the values); 300,000 tested, 0.17% active; in the data active = inhibition above about 50%
PriA SSB inh = blocks PriA binding to SSB C-terminal tail. 430,000 tested, 0.6% active. inhibition, % at 33 µM. AlphaScreen SSBct-PriA binding, biotinylated peptide; in the data active = inhibition mostly above about 37%, no sharp cut-off; inactive = mostly below about 20%;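 also: plate controls were negative control peptide for no effect and reference peptide for full effect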
PrPC TRFRET cf = confirmation of inhibitors of cell surface human prion protein. inhibition, % at 13.8 µM. AID 743200. cell surface PrPC level, TR-FRET. 1,500 tested, 65% active. shares compounds with PrPC TRFRET; in the data active = inhibition above about 25%
LD9 tox = counter-screen for PrPc inhibitors: cytotoxicity in LD9 cells; 1,500 tested, 29% active; inhibition, % at 13.8 µM; luminescence viability; shares compounds with PrPC TRFRET; AID 743201; in the data active = inhibition above about 9.5%
Starred values were filed as active, the others as inactive; · = no result given; + = active, no number. In the library only some 1.9% were active in any assay of this set; here they are far more common.

SMILES	PfHsp40 yeast	RecA splice inh	PrP UTR inh	PrPC TRFRET	BJeLR lethal	PriA SSB inh	PrPC TRFRET cf	LD9 tox
COc1ccc(NC(=O)CCCC(=O)O)c(OC)c1	·	·	·	·	·	4	·	·
c1cnc2c(c1)ccc1ncccc12	0	-1	-10	0	-6	-1	·	·
CC(CC(=O)c1cccs1)CC(=O)c1cccs1	2	-3	-71	-8	3	-6	·	·
Cc1cc(C)cc(N=c2c([N+](=O)[O-])nn(-c3cccc(Cl)c3)n2O)c1	-1	2	-26	-10	4	36	·	·
Cc1cc2cc(CNC(=O)C(C)Oc3ccccc3)ccc2n1C (stereo unspecified)	1	0	-14	36*	-6	-2	20	-5
Clc1cccc(Cc2c(-c3ccco3)nc3ccc(Br)cn23)c1	·	·	·	42*	·	·	51*	-4
NC(=O)C1=C[C@@H](c2coc3ccccc3c2=O)C[C@@H](OCc2ccc(CO)cc2)O1	-1	1	-42	40*	-6	-11	31*	1
C#CCn1cc(/C=N/Nc2nc3ccccc3[nH]2)c2ccccc21	0	15	-35	36*	10	·	10	19*
Cc1cccc(NC(=O)CSc2nc(C3CC3)nc3ccccc23)c1	2	1	-2	30*	1	-7	28*	-6
CN1CCN(C(=O)CCCN2C(=O)c3ccccc3C2=O)C2(CCCC2)C1	·	·	·	·	·	5	·	·
Cn1c2ccccc2c2cc(/C=N/NC(=O)c3ccccc3F)ccc21	-2	7	-21	47*	-2	·	14	0
Cc1cc(=O)[nH]c(-n2nc(C)c(CCC(=O)Nc3ccc(OC(F)(F)F)cc3)c2C)n1	·	·	·	·	·	-14	·	·
COc1ccc2c(c1)CCCC2(O)CNC(=O)c1ccco1 (stereo unspecified)	·	·	·	·	·	-17	·	·
CC(C)C[C@@H](CN1CCC[C@H]1CN1C(=O)C(=O)NC[C@@H]1Cc1ccccc1)N1C[C@H](Cc2ccc(O)cc2)N(CC2CCCCCC2)C(=O)C1=O	·	·	·	26*	·	·	24	1
CCOC(=O)c1c(NC(=O)c2ccccc2[N+](=O)[O-])sc2c1CCCC2	·	·	·	·	·	1	·	·
CCc1ccc(C(=O)NNc2ccc(Cl)cc2)cc1	8	1	-39	31*	-3	8	43*	3
CC(C)N1CCc2c(sc(NC(=O)C3CCCCC3)c2C(N)=O)C1	0	-22	-19	32*	-15	-2	8	3
Cc1[nH]c(=O)c(C#N)c(C)c1CSc1ncccn1	1	-1	1	29*	16	-8	25*	-3
CO[C@H]([C@H](C)/C=C/N(C)C=O)[C@@H](C)C(=O)CC[C@H](C)[C@H](O)[C@H](C)[C@H]1OC(=O)/C=C/C(C)=C/C[C@H](O)C[C@@H]2C=CC[C@@H](C[C@H](OC)[C@@H](CO)[C@@H](OC)C[C@@H](OC)[C@@H]1C)O2	·	·	·	38*	·	·	34*	24*
O=C(Nc1ccc2c(c1)CN(S(=O)(=O)c1ccccc1)CC2)c1ccc2c(c1)OCO2	·	·	·	·	·	0	·	·
O=C(NCCc1cn2ccccc2n1)c1cc(COc2ccc3ncccc3c2)on1	1	1	-1	25*	16	8	40*	49*
Cc1ccc2c(c1)[C@H]1[C@H](CO2)[C@H](c2ccccc2)[C@]2(C)C(=O)Nc3cc(F)c(F)cc3C(=O)N12	3	·	-5	29*	·	8	19	-6
CN(C)c1ccc(CCNS(=O)(=O)c2ccccc2)cc1	·	·	·	·	·	15	·	·
COc1ccc(N2C(=O)CC(N3CCC(O)(c4ccc(Br)cc4)CC3)C2=O)cc1 (stereo unspecified)	0	2	10	11	-3	-3	·	·
Cc1ccc(Cn2c(SCC(=O)N3CC(=O)Nc4ccccc43)nc3ccccc3c2=O)cc1	0	9	-34	29*	-1	-19	45*	-2
SMILES	PfHsp40 yeast	RecA splice inh	PrP UTR inh	PrPC TRFRET	BJeLR lethal	PriA SSB inh	PrPC TRFRET cf	LD9 tox
O=C(N/N=C/c1ccc[nH]1)c1ccc(COc2cccc3cccnc23)cc1	6	5	-26	14	4	·	·	·
Cc1nnc2n(-c3ccccc3)c(=O)c3c4c(sc3n12)CCCC4	-1	·	-4	15	-10	15	·	·
CC(CC(=O)Nc1cc(C)ccn1)=NNC(=O)c1ccccc1C	·	·	·	·	·	-22	·	·
Brc1ccc2nc(-c3ccco3)c(Cc3ccccc3)n2c1	·	·	·	37*	·	·	66*	1
COc1cc([C@@H]2c3cc4c(cc3[C@@H](OC)[C@H]3COC(=O)[C@H]23)OCO4)cc(OC)c1O	-1	0	-20	3	22	-7	·	·
CC(Sc1ncnc2ccccc12)C(=O)Nc1ccc2c(c1)OCCO2 (stereo unspecified)	0	3	-8	43*	11	-7	28*	4
CCOC(=O)C1C(=O)C=C(c2cccs2)CC1c1ccc(OCC)cc1 (stereo unspecified)	·	·	·	·	·	-23	·	·
COc1cc(NC(=O)c2cccc3c(-c4cccnc4)coc23)cc(OC)c1OC	·	·	·	30*	·	·	25*	43*
O=C(CCc1ccccc1)Nc1ccnn1C1CCN(C/C=C/c2ccccc2)CC1	-1	0	-11	-7	3	-3	·	·
Cc1cc(C)cc(NC(=O)C2CCCN2S(=O)(=O)c2ccc3c(c2)C(C)(C)C(=O)N3C)c1 (stereo unspecified)	2	3	-28	37*	-2	-7	19	-4
O=C(Nc1ccccc1)c1cc(C2CCCCN2S(=O)(=O)c2cccs2)on1 (stereo unspecified)	·	·	·	22	·	·	·	·
CCCN(c1ccc(OCC)cc1)S(=O)(=O)c1ccc2c(c1)NC(=O)CO2	1	-1	10	55*	0	-4	56*	-2
Cc1cc2cc(CNC(=O)c3cccs3)ccc2n1C	0	19	-30	35*	-6	17	17	3
COc1ccc2c(c1)c(/C=N/Nc1nc3ccccc3[nH]1)c(C)n2C	3	24	-50	25*	6	+	6	27*

Screening results: PubChem, several laboratories
